Laboratory results taken from PubChem BioAssay (NCATS).
Inconclusive results are not listed. Where a call stands in place of a potency, no number is given. Calls of active or inactive are those of the source. The call rests on the fitted dose curve; in most records, active means well fitted curve in the direction sought with a large enough effect; inconclusive means small, poorly fitted or top-dose-only effect, or another doubt; inactive means no such curve, though single readings can be large; an effect the other way counts as inactive or inconclusive.

What was measured:
[1] = qHTS of pediatric cancer cell lines to identify multiple opportunities for drug repurposing: Primary screen for TC32 cells (AID 1347089); details: TC32 Ewing sarcoma viability, CellTiter-Glo luminescence, 48 h; series mostly up to 45.8 µM; further: nearly all actives have a fitted effect of over 60% in size
Method in brief: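 Measured quantity: luminescence from CellTiter-Glo, reflecting metabolically active TC32 cells following 48 h of compound. Curves came straight from multi-point titrations, with 8 or 11 points in primary and 11 in confirmatory screening.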

[2] = qHTS of pediatric cancer cell lines to identify multiple opportunities for drug repurposing: Primary screen for SK-N-MC cells (AID 1347093); details: SK-N-MC viability, CellTiter-Glo luminescence, 48 h; series mostly up to 46 µM
Method in brief: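 Metabolically active cells were quantified by ATP-dependent luminescence (CellTiter-Glo, 15 min at room temperature) following 48 h treatment. Cells had been plated at 500-1,000 per well and settled for 5 h beforehand.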

[3] = qHTS of pediatric cancer cell lines to identify multiple opportunities for drug repurposing: Primary screen for NB-EBc1 cells (AID 1347095); details: NB-EBc1 neuroblastoma viability, CellTiter-Glo luminescence, 48 h; series mostly up to 46 µM
Method in brief: (§1)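 500-1,000 cells/well; 5 h pre-incubation 37 °C/5% CO2; compound pinned; 48 h; CellTiter-Glo, 15 min RT; luminescence. MIPE 11-pt from 0.78 nM, NPC 8-pt from 0.59 nM final. Bortezomib 2.3 µM final as positive control.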

[4] = qHTS of pediatric cancer cell lines to identify multiple opportunities for drug repurposing: Primary screen for DAOY cells (AID 1347090); details: DAOY medulloblastoma viability, CellTiter-Glo luminescence, 48 h; series mostly up to 46 µM; further: nearly all actives have a fitted effect of over 55% in size
Method in brief: (§2)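 Cell viability, CellTiter-Glo luminescence; 500-1,000 cells/well, 8- or 11-point titration, 48 h compound exposure at 37 degrees C, 5% CO2. Controls: DMSO neutral, bortezomib 2.3 µM final as positive.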

[5] = qHTS of pediatric cancer cell lines to identify multiple opportunities for drug repurposing: Primary screen for SJ-GBM2 cells (AID 1347091); details: SJ-GBM2 viability, CellTiter-Glo luminescence, 48 h; series mostly up to 46 µM
Method in brief: as §2

[6] = qHTS of pediatric cancer cell lines to identify multiple opportunities for drug repurposing: Primary screen for A673 cells (AID 1347092); details: A673 Ewing sarcoma viability, CellTiter-Glo ATP luminescence, 48 h; series mostly up to 46 µM; further: nearly all actives have a fitted effect of over 45% in size
Method in brief: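 Cells are plated, rested 5 h, dosed by pintool, incubated 48 h, then lysed with CellTiter-Glo and read by luminescence. DMSO is the neutral control; bortezomib at 2.3 uM final is the positive control.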

[7] = qHTS of pediatric cancer cell lines to identify multiple opportunities for drug repurposing: Primary screen for BT-37 cells (AID 1347094); details: BT-37 viability, CellTiter-Glo luminescence, 48 h; series mostly up to 57.3 µM
Method in brief: as §1

[8] = qHTS of pediatric cancer cell lines to identify multiple opportunities for drug repurposing: Primary screen for U-2 OS cells (AID 1347096); details: U-2 OS viability, CellTiter-Glo luminescence, 48 h; series mostly up to 46 µM; further: nearly all actives have a fitted effect of over 50% in size
Method in brief: (§3)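 Cells (500-1,000/well) rested 5 h, then received compounds for 48 h; metabolically active cells were measured by CellTiter-Glo luminescence. Final concentrations spanned up to 46 µM (MIPE, 11-point) or 0.59 nM-46 µM (NPC, 8-point) in primary screens, 11-point in follow-ups.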

[9] = qHTS of pediatric cancer cell lines to identify multiple opportunities for drug repurposing: Primary screen for Saos-2 cells (AID 1347097); details: Saos-2 viability, CellTiter-Glo ATP luminescence, 48 h; series mostly up to 46 µM; further: nearly all actives have a fitted effect of over 40% in size
Method in brief: as §1

[10] = qHTS of pediatric cancer cell lines to identify multiple opportunities for drug repurposing: Primary screen for SK-N-SH cells (AID 1347098); details: SK-N-SH viability, CellTiter-Glo luminescence, 48 h; series mostly up to 57 µM; further: nearly all actives have a fitted effect of over 65% in size
Method in brief: as §3
Potency means the concentration at half of the fitted maximal effect.

Structure (SMILES)	Potency [1]	Potency [2]	Potency [3]	Potency [4]	Potency [5]	Potency [6]	Potency [7]	Potency [8]	Potency [9]	Potency [10]
O=C1NC(=O)C(=Cc2ccc(-c3ccc(F)cc3O)o2)S1	inactive	23.5 µM (active)	5.26 µM (active)							
O=c1[nH]c(=O)n([C@H]2C[C@@H](O)[C@@H](CO)O2)cc1I		inactive	inactive	inactive	inactive	inactive	inactive	inactive	inactive	inactive
O=C(Nc1cccc(C(F)(F)F)c1)Nc1cc(S(=O)(=O)NC2CC2)ccc1-c1ccsc1	inactive		23.5 µM (active)					inactive	29.6 µM (active)	inactive
C[C@H](CCC(=O)O)[C@H]1CC[C@H]2[C@H]3[C@@H](CC[C@]12C)[C@@]1(C)CC[C@@H](O)C[C@H]1C[C@@H]3O	inactive		14.8 µM (active)				27.3 µM (active)	inactive	inactive	inactive
O=C1CN2Cc3c(ccc(Cl)c3Cl)N=C2N1	inactive							inactive	inactive	
COc1cc2c(cc1Cc1cccc(Cl)c1F)c(=O)c(C(=O)O)cn2[C@H](CO)C(C)C	inactive						13.7 µM (active)			inactive
O=C(O)C1=NC(C(=O)O)CC(C=CN2c3cc(O)c(OC4OC(CO)C(O)C(O)C4O)cc3CC2C(=O)O)=C1 (stereo not given)			inactive	inactive	inactive	inactive	inactive	inactive	inactive	inactive
N#Cc1c(N(CC(=O)O)CC(=O)O)sc(C(=O)O)c1CC(=O)O		inactive	inactive	inactive	inactive	inactive	inactive	inactive	inactive	inactive
CC[C@H](CC#N)OC(=O)N[C@@H](C)c1cccc(NC(=O)Nc2ccc(-c3cnco3)c(OC)c2)c1	1.04 µM (active)	0.59 µM (active)	0.296 µM (active)				0.485 µM (active)		18.7 µM (active)	inactive
CC(C)(CO)[C@@H](O)C(=O)NCCC(=O)O		inactive	inactive	inactive	inactive		inactive	inactive	inactive	inactive
N#CC(=C1Nc2ccccc2S1)c1ccnc(OCc2ccc(CN3CCOCC3)cc2)n1		0.0053 µM (active)	0.526 µM (active)	0.0093 µM (active)	3.32 µM (active)	0.0235 µM (active)	0.306 µM (active)		0.0148 µM (active)	0.482 µM (active)
O=[N+]([O-])c1ccc(Nc2ccccc2-c2ccccc2)c2nonc12	inactive	29.6 µM (active)	23.5 µM (active)				inactive	inactive		inactive
C=CCc1cccc(C=NNC(=O)CN2CCN(Cc3ccccc3)CC2)c1O		11.8 µM (active)	5.9 µM (active)	18.7 µM (active)	6.62 µM (active)		9.68 µM (active)	inactive	5.9 µM (active)	9.61 µM (active)
CC(C)CN(C[C@@H](O)[C@H](Cc1ccccc1)NC(=O)O[C@H]1CO[C@H]2OCC[C@H]21)S(=O)(=O)c1ccc(N)cc1		2.35 µM (active)		14.8 µM (active)	inactive	5.9 µM (active)	6.11 µM (active)		20.9 µM (active)	inactive
O=C(Nc1cccc(Cl)c1)Nc1ncc(CCNc2ncnc3ccsc23)s1	0.739 µM (active)							inactive	2.96 µM (active)	
NCC1CCC(C(=O)O)CC1 (stereo not given)		inactive	inactive	inactive	inactive	inactive	inactive	inactive		inactive
Clc1ccc(C2(c3ccc(-c4cn[nH]c4)cc3)CCNCC2)cc1		6.62 µM (active)	16.6 µM (active)	23.5 µM (active)		18.7 µM (active)	inactive	inactive	4.18 µM (active)	24.1 µM (active)
Cn1c(=O)c(Oc2ccc(F)cc2F)cc2cnc(NC3CCOCC3)nc21		inactive	inactive		inactive	inactive	inactive	inactive		inactive
O=C(CC12CC3CC(CC(C3)C1)C2)Nc1cccc2nc(NCCNCCO)ccc12		1.87 µM (active)		9.35 µM (active)		18.7 µM (active)	inactive	inactive		24.1 µM (active)
CCOC(=O)[C@H]1O[C@H]1C(=O)N[C@@H](CC(C)C)C(=O)NCCC(C)C			inactive	inactive	inactive		inactive	inactive		inactive
CC[C@H](C)C(=O)O[C@H]1C[C@H](O)C=C2C=C[C@H](C)[C@H](CC[C@@H](O)C[C@@H](O)CC(=O)O)[C@H]21		inactive	inactive	inactive			inactive	inactive		inactive

Structure (SMILES)	Potency [1]	Potency [2]	Potency [3]	Potency [4]	Potency [5]	Potency [6]	Potency [7]	Potency [8]	Potency [9]	Potency [10]
CCCCC(C)(C)[C@H](O)C=C[C@H]1[C@H](O)CC(=O)[C@H]1CC=CCCCC(=O)O		20.9 µM (active)	5.26 µM (active)	inactive				inactive	inactive	inactive
COc1ccc2cc1Oc1ccc(cc1)C[C@H]1c3cc(c(OC)cc3CCN1C)Oc1c(OC)c(OC)cc3c1[C@H](C2)N(C)CC3		23.5 µM (active)		18.7 µM (active)		23.5 µM (active)		inactive	29.6 µM (active)	
N=C1SC(=Cc2ccc(-c3ccc4c(c3)C(=O)NC4=O)o2)C(=O)N1c1ccc(Br)cc1		inactive	3.72 µM (active)	inactive		inactive		inactive	inactive	inactive
CC1=C(CC(=O)O)c2cc(F)ccc2C1=Cc1ccc(S(C)=O)cc1 (stereo not given)			18.7 µM (active)	3.72 µM (active)				inactive		19.2 µM (active)
COC(=O)Nc1ccc(-c2nc(N3CCOCC3)c3cnn(C4CCN(C(=O)OC)CC4)c3n2)cc1			0.0083 µM (active)	1.87 µM (active)		0.59 µM (active)	0.122 µM (active)		2.96 µM (active)	0.0192 µM (active)
N#CC1(c2cccc(C(=O)Nc3cc(Oc4ccc5nc(NC(=O)C6CC6)sc5n4)ccc3F)c2Cl)CC1					inactive					
CN(C)CC[C@H](CSc1ccccc1)Nc1ccc(S(=O)(=O)NC(=O)c2ccc(N3CCN(Cc4ccccc4-c4ccc(Cl)cc4)CC3)cc2)cc1[N+](=O)[O-]		0.0148 µM (active)	0.0418 µM (active)	18.7 µM (active)	0.0833 µM (active)			14.8 µM (active)	9.35 µM (active)	7.64 µM (active)
Cc1cnc(CNC(=O)c2c(=O)c3ccc(N4CCCN(C)CC4)nc3n3c2sc2ccccc23)cn1			6.45 µM (active)	inactive		inactive		inactive	inactive	
O=C(O)c1nc(=O)[nH]c(=O)[nH]1		inactive	inactive	inactive			inactive	inactive	inactive	inactive
O=C(O)CCNc1cc(N2CCc3ccccc3CC2)nc(-c2ccccn2)n1		23.5 µM (active)	23.5 µM (active)		inactive	18.7 µM (active)				
CC(C)CNc1ccnc(NCc2csc(-c3ccccc3)n2)n1		10.5 µM (active)		18.7 µM (active)		11.8 µM (active)	24.3 µM (active)	inactive		
C[C@@H]1CC=CC=CC=CC=C[C@@H](O[C@@H]2O[C@H](C)[C@@H](O)[C@H](N)[C@H]2O)C[C@@H]2O[C@](O)(C[C@@H](O)C[C@@H]3O[C@@H]3C=CC(=O)O1)C[C@H](O)[C@@H]2C(=O)O		8.33 µM (active)		7.43 µM (active)				inactive	inactive	inactive
CCNC(=O)CCCC=CC[C@@H]1[C@H](C=CC(O)CCc2ccccc2)[C@@H](O)C[C@@H]1O (stereo not given in full)		inactive	inactive		inactive	inactive		inactive	inactive	
CC[C@H](C)n1cc(C)c2c(C(=O)NCc3c(C)cc(C)[nH]c3=O)cc(-c3ccc(N4CCNCC4)nc3)cc21		0.59 µM (active)		11.8 µM (active)		1.48 µM (active)	19.3 µM (active)	inactive	18.7 µM (active)	6.07 µM (active)
COc1cc2nccc(Oc3ccc(NC(=O)Nc4cc(C)on4)c(Cl)c3)c2cc1OC			13.2 µM (active)	5.9 µM (active)	14.8 µM (active)		24.3 µM (active)	18.7 µM (active)	14.8 µM (active)	19.2 µM (active)
Fc1ccc(CNc2ncnc3ccc(F)cc23)cc1		16.6 µM (active)		7.43 µM (active)		9.35 µM (active)		inactive		
CC1=C(C(=O)Nc2cc3cn[nH]c3cc2F)C(c2ccc(C(F)(F)F)cc2)CC(=O)N1 (stereo not given)				inactive			inactive	inactive		
C[C@H]1O[C@@H](n2cc(F)c(=O)[nH]c2=O)[C@H](O)[C@H]1O			4.69 µM (active)	inactive				inactive	inactive	
Cc1cccc2c1CC[C@H](CN1CCC(c3c(Cl)cccc3Cl)CC1)C[C@@H]2O		9.35 µM (active)	inactive	inactive	inactive		30.6 µM (active)			inactive
Nc1ncnc2c1ncn2[C@@H]1O[C@H](CO)[C@@H](O)[C@@H]1O		0.833 µM (active)	3.32 µM (active)	4.69 µM (active)		0.935 µM (active)	5.44 µM (active)	14.8 µM (active)	2.96 µM (active)	15.2 µM (active)
